What follows are molecules tested against T1, Tyrosyl-tRNA synthetase, putative (Trypanosoma cruzi (strain CL Brener)) (UniProt Q4DSP6) (assay: Trypanosoma cruzi tyrosyl tRNA synthetase (TcYRS) _High Tyrosine SOP). Settings: 30 µM.
T1 sequence (whole entry): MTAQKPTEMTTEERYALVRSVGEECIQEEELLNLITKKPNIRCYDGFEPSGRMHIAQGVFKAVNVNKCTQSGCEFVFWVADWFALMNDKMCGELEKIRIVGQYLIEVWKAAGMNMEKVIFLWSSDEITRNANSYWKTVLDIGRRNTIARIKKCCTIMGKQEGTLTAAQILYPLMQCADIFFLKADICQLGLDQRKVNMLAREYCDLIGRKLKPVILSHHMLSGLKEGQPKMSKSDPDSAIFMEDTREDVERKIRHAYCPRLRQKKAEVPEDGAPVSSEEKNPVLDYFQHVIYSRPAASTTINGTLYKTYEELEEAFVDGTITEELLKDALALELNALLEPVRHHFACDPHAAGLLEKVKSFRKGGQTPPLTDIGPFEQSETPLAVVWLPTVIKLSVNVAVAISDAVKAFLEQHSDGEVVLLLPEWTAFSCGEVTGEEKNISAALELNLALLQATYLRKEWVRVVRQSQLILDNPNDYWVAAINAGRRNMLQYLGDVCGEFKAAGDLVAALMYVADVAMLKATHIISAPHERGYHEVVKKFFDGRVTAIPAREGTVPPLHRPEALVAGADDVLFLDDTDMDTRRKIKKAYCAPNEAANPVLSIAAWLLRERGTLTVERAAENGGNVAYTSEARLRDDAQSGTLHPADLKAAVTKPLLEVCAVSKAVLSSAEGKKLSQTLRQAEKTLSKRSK
Format: functional
Parameters: scale not given: in the data most compounds retested in dose-response had high values

Row | Compound | Percent Effect
1 | CCC1CN(c2nnc(C)c(C)c2C#N)CCO1 (stereo not given) | 0.49%
2 | COC(=O)c1ccccc1NC(=O)c1nc2ccccc2n(C)c1=O | 4.23%
3 | CCn1cnnc1C1CCN(C(=O)c2ccc(C(=O)OC)s2)CC1 | 4.85%
4 | COc1ccc(NC(=O)CNc2cccc3c2CCCC3)c(OC)c1 | -6.45%
5 | Cc1ccc(N2CCCC(NCc3cccc4c3OCCO4)C2)nn1 (stereo not given) | 10.3%
6 | Cc1nc(CN2C(=O)C[C@@H]3[C@@H]2CCN3C(=O)C2CCOCC2)cs1 | 1.04%
7 | Cc1cnn(CC2CCCCN2CCC(=O)Nc2cc(C)on2)c1 (stereo not given) | 1.04%
8 | COCC(=O)N1CCC2(CC1)COCCN2CCN(C)C | 3.12%
9 | CCc1n[nH]c(C2CN(Cc3nccn3CC)CCO2)n1 (stereo not given) | 12.4%
10 | CCOc1cccc(NS(=O)(=O)c2cc(C)c(C(=O)O)s2)c1 | -10.8%
11 | CCCNC(=O)c1sc(Nc2ccc(Cl)cn2)nc1C | 7.41%
12 | CC(C)c1ncc2c(n1)CN(Cc1nc(Cc3ccccc3)no1)CC2 | 17.8%
13 | CS(=O)(=O)NC1CCN(C(=O)NCCNc2ccccn2)CC1 | -0.99%
14 | OCC1CCCN1c1cc(NCc2ccc(Cl)s2)ncn1 (stereo not given) | 4.17%
15 | COc1cc(CCC(=O)NC2CC2)ccc1OCC(F)(F)F | 4.43%
16 | CCS(=O)(=O)c1ccc(N2CCC(NC(C)=O)CC2)cc1 | 2.73%
17 | CC(=O)c1cn(CCC(=O)N[C@H](C(=O)O)C(C)C)c2ccccc12 | 7.41%
18 | CCS(=O)(=O)c1ccc(N2CCC(NC(=O)c3cnn(C)c3)CC2)cc1 | 1.64%
19 | Cc1nc[nH]c1-c1nc2cc(S(=O)(=O)N3CCCC3)ccc2n1C | 7.53%
20 | CCN(CCn1cccn1)Cc1nc(-c2ccccc2F)oc1C | 1.05%

Row | Compound | Percent Effect
21 | CN(Cc1ccncc1)C(=O)Nc1cnn(CC2CCCO2)c1 (stereo not given) | -1.59%
22 | Cc1cccc(-c2ccc(C(=O)NCC3CCOC3)c(=O)[nH]2)c1 (stereo not given) | 5.42%
23 | COc1ccc(C2CCCN2C(=O)NCCNc2ncccn2)cc1 (stereo not given) | 5.38%
24 | Cc1cc(C)c2nc(CN3CC[C@@H](O)C3)cc(O)c2c1 | 13.2%
25 | CCOc1cccc(CNC(=O)NCC(O)c2cccc(F)c2)c1 (stereo not given) | 7.39%
26 | CN(C)C1CCN(C(=O)NCc2ccc(Cn3cncn3)cc2)CC1 | 5.82%
27 | Cc1nn(C)c(C)c1C1CCCN1C(=O)CCCn1cccn1 (stereo not given) | 0.493%
28 | O=C(NC1CCS(=O)(=O)C1)c1sccc1-c1ccc(F)cc1 (stereo not given) | 0%
29 | O=C(NCCn1ccnc1)c1cccc(F)c1 | 5.42%
30 | CCC(=O)N1Cc2nccn2CC(CN(C)Cc2cccnc2)C1 (stereo not given) | 4.25%
31 | Cc1nc(N2CCN(C(=O)c3ccc(O)cc3)CC2)c2cnn(C)c2n1 | -2.46%
32 | CCOC(=O)C1CCN(C(=O)Cn2ccc3cc(Br)ccc32)CC1 | 1.06%
33 | Cc1cccc(CN2C[C@@H]3CN(C(=O)c4ccsc4)C[C@@H]3C2=O)c1 | 3.23%
34 | CN(C)S(=O)(=O)c1ccc(OCCNCCn2cccn2)cc1 | -1.04%
35 | CN(C)S(=O)(=O)N1CCC2(CCCN(Cc3ccc(F)cc3)C2=O)C1 (stereo not given) | 5.21%
36 | CCOc1nnc(CN(C)C2CCCN(c3cccnn3)C2)s1 (stereo not given) | 7.45%
37 | Cc1cc(-c2nnn(CCC(N)=O)n2)ccc1F | 8.33%
38 | Cn1cc(C(=O)CC2CCCN2C(=O)c2cncc3ccccc23)cn1 (stereo not given) | 5.21%
39 | Cc1ccccc1CSCCn1nc2ccccn2c1=O | 4.76%
40 | Cn1ccnc1-c1cccc(NC(=O)NCCCO)c1 | 5.26%
